From PubChem BioAssay
Mdm2-MdmX inh: disrupts the human Mdm2-MdmX interaction. inhibition, % at 8 µM. SaOS-2 split-luciferase Mdm2/MdmX complementation, luminescence. hit rate 3% among 330,000. O15151+Q00987;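 active = inhibition of at least 50% at 8 µM in the primary screen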
A1 inh: inhibitors of the anti-apoptotic protein A1, read as caspase activation; MEF A1-2A-BIM cells, Caspase-Glo 3/7 luminescence, 3 h; percent of clofoctol response, vehicle zero; AID 2462; caspase activation, % (no concentration beside the values); hit rate 0.066% among 330,000;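 active = over half of replicate activation scores above 10%, or exactly half above 10 with the replicate mean above 10; inconclusive = replicate mean below 10 yet half the replicates above 10; inactive = over half of replicates below 10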
Beta cell apopt: beta cell apoptosis inhibition. INS-1E cytokine-induced death, ATP luminescence, 48 h; percent of positive-control rescue, neutral wells zero. protection from apoptosis, % (concentration not given with the values). hit rate 0.8% among 300,000. AID 435005;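 active = Every replicate reaches about 75%, or at least half do and their mean reaches it too, limit read from the data; inconclusive = At least half of replicates reach the limit but their mean does not; inactive = Under half of replicates reach the limit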;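 also: higher means more ATP so stronger rescue from cytokine killing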
Jurkat NFkB inh: lowers PMA/ionomycin-induced NF-kB signal in Jurkat cells. PMA/ionomycin-induced NF-kB luciferase reporter, luminescence. inhibition, % at 4 µM. hit rate 0.53% among 330,000. AID 435003; in the data active = inhibition above about 50%
NTR1 ag: activates human neurotensin receptor 1; NTR1-U2OS beta-arrestin-GFP spot imaging, agonist mode; hit rate 0.17% among 330,000; P30989; activation, % at 20 µM;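 active = activation at or above 40% of the spot to cytoplasm intensity ratio, with at least 20 cells analyzed; inconclusive = wells under 20 cells, flagged as cytotoxic or low count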
Target sequence (P30989 whole entry, looked up): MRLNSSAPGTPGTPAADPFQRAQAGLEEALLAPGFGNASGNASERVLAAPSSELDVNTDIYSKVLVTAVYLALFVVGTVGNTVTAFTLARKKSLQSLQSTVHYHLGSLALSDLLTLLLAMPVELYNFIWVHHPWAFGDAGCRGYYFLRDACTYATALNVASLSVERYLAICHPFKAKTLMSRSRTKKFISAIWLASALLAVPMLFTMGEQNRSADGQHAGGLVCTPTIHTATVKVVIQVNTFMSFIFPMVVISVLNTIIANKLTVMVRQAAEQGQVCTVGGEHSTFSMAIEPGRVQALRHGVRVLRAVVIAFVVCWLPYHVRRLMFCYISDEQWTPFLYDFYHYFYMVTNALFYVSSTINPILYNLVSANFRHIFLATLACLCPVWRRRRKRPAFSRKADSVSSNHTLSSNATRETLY
697 NFkB inh: lowers PMA/ionomycin-induced NF-kB signal in 697 B cells | 697 B-cell NF-kB luciferase reporter, 16 h | inhibition, % at 4 µM | hit rate 0.33% among 330,000 | AID 435022; in the data active = inhibition above about 35%
697 NFkB conf: lowers PMA/ionomycin-induced NF-kB signal in 697 B cells | hit rate 35% among 2,000 | 697 B-cell NF-kB luciferase, 16 h | shares compounds with 697 NFkB inh | inhibition, % at 4 µM | AID 449746; in the data active = inhibition mostly above about 28%, no sharp cut-off; inactive = mostly below about 22%
Hits are given with their value; - = inactive; ? = inconclusive; . = no result shown. An excerpt weighted towards active compounds, which were near 3.8% of everything screened.

SMILES | Mdm2-MdmX inh | A1 inh | Beta cell apopt | Jurkat NFkB inh | NTR1 ag | 697 NFkB inh | 697 NFkB conf
Cc1nn(-c2ccccc2)c(C)c1-c1nnc(C(F)(F)F)o1 | - | - | . | - | - | - | .
COc1ccc(O)c(/C=N/NC(=O)c2ccc(N3CCCC3=O)cc2)c1 | - | - | - | - | - | - | -
S=C(c1ccc(-c2ccccc2)cc1)N1CCOCC1 | - | - | - | - | - | 55 | -
Nc1cc(=O)[nH]c(SCC(=O)NC2CCCCCCC2)n1 | - | - | - | - | - | - | .
O=C(O)Cn1c(-c2ccccc2)cc2ccccc21 | - | - | - | - | - | - | .
O=C(CN1c2cccc3cccc(c23)S1(=O)=O)Nc1ccc(F)c(F)c1F | - | - | - | - | - | - | .
COc1ccc2nc(N/C(N)=N/C(=S)Nc3cccc(C)c3)nc(C)c2c1 | - | - | - | - | - | - | .
CCn1c2ccccc2c2cc(NC(=O)CSc3nnc(-c4ccc(OC)c(OC)c4)n3N)ccc21 | - | - | - | - | - | - | .
COC(=O)c1ccccc1-c1c2ccc(=N)cc-2oc2cc(N)ccc12 | - | - | 98.6 | - | - | - | -
CCOC(=O)c1sc(NNC(=O)c2ccc(C)cc2)nc1C | - | - | - | - | - | - | .
CCOC(=O)C1CCN(c2ncnc3c2cnn3-c2ccc(Cl)cc2)CC1 | - | - | - | - | - | 60.9 | 66.8
O=C(O)CCC(=O)c1ccc2c(c1)CCCC2 | - | - | - | - | - | 35 | -
Cc1oc(-c2ccc(-c3ccccc3)cc2)nc1CN1CCN(CC(=O)N(C)C)CC1 | - | - | . | - | - | - | -
O=c1c(-c2ccc(F)cc2)coc2cc(O)ccc12 | - | - | - | - | - | - | -
OCC[C@@H]1C[C@@H](O)[C@H](O)[C@@]2(Cc3ccccc3CCO2)O1 | - | - | - | - | - | - | .
O=C(NC1CCCCC1)c1cc(C2CC2)nn1-c1ccccc1 | - | . | . | - | - | - | .
CCOc1ccccc1NC(=O)C(=O)N/N=C/c1ccc([N+](=O)[O-])cc1 | - | - | - | - | - | 39.3 | -
COCCOc1ccc(C(F)(F)F)cc1NC(=O)CN1C(=O)NC2(CCc3ccccc32)C1=O (stereo not given) | - | - | - | - | - | - | .
O=C(O)C1=C(C(=O)Nc2cc(C(F)(F)F)ccc2Cl)CCCC1 | - | - | - | - | - | 37.4 | -
CCCCN(C(=O)c1c(CC)noc1C)c1c(N)n(CCC)c(=O)[nH]c1=O | - | - | - | - | - | - | .
Cc1csc(NC(=O)/C=C/c2ccc3c(c2)OCO3)n1 | - | - | - | - | - | 70 | 64
Cn1cccc1C(=O)NC(=O)COC(=O)c1ccc(S(C)(=O)=O)cc1 | - | - | - | - | - | - | .
CCOC(=O)c1sc(NC(=S)NC(=O)c2ccccc2Cl)c(C(=O)OCC)c1C | - | - | - | - | - | - | .
COc1cc(C(=O)Nc2ccc(C(=O)c3cccs3)cc2)cc(OC)c1OC | - | - | - | - | - | 37 | -
Cc1ccc(N/C=C/C(=O)c2ccc(C)cc2)cc1 | - | - | - | - | - | - | .
SMILES | Mdm2-MdmX inh | A1 inh | Beta cell apopt | Jurkat NFkB inh | NTR1 ag | 697 NFkB inh | 697 NFkB conf
Cc1cc(NC(=O)c2cccc(COc3ccc(Br)cc3)c2)no1 | - | - | . | - | - | 56 | -
CCC1CCCCN1CCCNC(=O)c1ccc2nc(N3CCCCC3)sc2c1 (stereo not given) | - | - | - | - | - | - | -
CN(C)S(=O)(=O)c1ccc(NC(=O)N2CCN(c3ccccc3)CC2)cc1 | - | - | - | - | - | 46 | 29
CCN(CC)CCCN=Cc1c(-c2ccccc2)[nH]n(-c2nc3ccccc3s2)c1=O | - | - | - | - | - | 40 | 42
Cc1nn(C)cc1CN1CCC(CO)(CCOc2ccccc2)CC1 | - | - | - | - | - | 43 | -
Cc1ccc([N+](=O)[O-])cc1S(=O)(=O)Nc1cccc(S(=O)(=O)NC2=NCCC2)c1 | - | - | - | - | - | - | .
CNC(=O)CSc1nc2nn(-c3ccccc3)c(=O)c-2c2n1CCCCC2 | - | - | - | - | - | 35.4 | 37.7
FC(F)(F)c1nc(SCc2ccccc2)n[nH]1 | - | - | . | - | - | - | .
Cc1c(CCC(=O)O)c(=O)oc2cc3oc4c(c3cc12)CCCC4 | - | - | - | - | - | 40 | 35
O=c1sc2ccccc2c(N2CCOCC2)c1[N+](=O)[O-] | - | - | - | - | - | - | .
O=C(CN1C(=O)CCC1=O)Nc1nc(-c2nc3ccccc3s2)cs1 | - | - | . | - | - | - | .
O=C(NCCCNC(=O)c1cccnc1)c1ccc(Cl)cc1 | - | - | . | - | - | - | .
OC(CN1C2=NCCCN2c2ccccc21)c1ccc2c(c1)OCO2 (stereo not given) | - | - | - | - | - | - | .
O=c1oc(C2(O)CCCCC2)cc2ccccc12 | - | - | - | - | - | - | .
CN(C)c1ccc(NC(=O)C2C3C=CC(C3)C2C(=O)O)cc1 (stereo not given) | - | - | - | - | - | - | .
Cc1ccc(C)c(OCc2ccc(C(=O)NN)o2)c1 | - | - | - | - | - | 46 | 32
CC(=O)Nc1cc2c(cc1NC(=O)Cn1nc(-c3ccc(F)cc3)ccc1=O)OCCO2 | - | - | - | - | - | - | .
CCOC(=O)c1nnc(-c2ccccc2)nc1Sc1c(Cl)cccc1Cl | - | - | - | - | - | - | .
O=C(O)c1cc(-c2cccs2)nn1-c1cccc(Cl)c1 | - | - | - | - | - | - | .
CC(=O)c1cccc(NC(=O)NC2CCCCCCC2)c1 | - | - | - | - | - | - | .
Cc1ccc(C)c(Nc2nn3c(=O)c4ccc(C(=O)NCc5cccnc5)cc4nc3s2)c1 | - | - | - | - | - | 43 | -
CS(=O)(=O)N1CCC(c2noc(-c3ccc(C(F)(F)F)cc3)n2)CC1 | - | - | - | - | - | - | .
CC(=O)NCCNC(=O)c1ccc(CSc2nc3ccccc3s2)cc1 | - | - | - | - | - | - | .
Cc1nc2ccc(NC(=O)c3ccc(Cl)nc3)cc2s1 | - | - | - | - | - | - | .
CN(CCC#N)C(=O)COC(=O)c1ccccc1C(=O)c1ccc(Cl)c([N+](=O)[O-])c1 | . | - | - | . | . | . | .
Cc1c(CCC(=O)N2CCC[C@H]2C(=O)O)c(=O)oc2cc3oc4c(c3cc12)CCCC4 | - | - | - | - | - | 60 | 42
CC1(C)Cc2c(sc(NC(=O)Cc3ccccc3)c2C#N)CO1 | - | - | - | - | - | 41.2 | -
COc1ccc(-c2ccc(N(C)C)cc2)cc1[C@H]1[C@H]2C=CC[C@@H](C)[C@@H]2C(=O)N1Cc1ccccc1 | - | - | - | - | - | 51.0 | 36.2
CN(NC(=O)c1ccc(Cl)cc1)c1nc(-c2ccccc2)nnc1C(F)(F)F | - | - | - | - | - | - | .
